Only some compounds are listed: those with a hit (about 6.5% of all), similar ones and a draw of the others.
HCMV inh: qHTS Assay for inhibitors of the human cytomegalovirus (HCMV) | activity change, negative = inhibition, % at 57.5 µM | HFF cells, HCMV-luciferase reporter, 72 h; stronger effect = lower value | 410,000 tested, 4.5% active | AID 1259415, 2018; in the data active = activity change below about -60%; inconclusive = no clear call, values can overlap the other calls; inactive = above about -39%
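Steps: HFFs plated, 16 h 37C; compounds added; HCMV-luciferase added to MOI 1 PFU/cell; 72 h 37C; OneGlo reagent, 5 min room temperature; luminescence read, normalized to controls.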
Vaccinia mCherry: qHTS for Stage-Specific Inhibitors of Vaccinia Orthopoxvirus: mCherry Reporter Primary qHTS | 310,000 tested, 0.63% active | Potency, µM (titrated, usually from 36.5 µM), inactives show at the highest dose activity change, negative = inhibition, actives largely listed as inhibitors | Vaccinia virus mCherry reporter infection, fluorescence; calls by dose curve; tested in A549 cells; note: potency is the fitted concentration of half-maximal effect; nearly all actives have a fitted effect of over 35% in size
LASV entry inh: qHTS for Inhibitors of binding or entry into cells for Lassa Virus; Lassa virus pseudotype entry inhibition, cell reporter; Potency, µM (top dose mostly 37.9 µM), for inactives: at the top dose activity change, negative = inhibition, actives largely listed as inhibitors; 300,000 tested, 1.2% active; AID 540256, 2011; calls by dose curve; tested in HEK293 cells; note: potency is the fitted concentration of half-maximal effect; nearly all actives have a fitted effect of over 50% in size
FMDV inh: High Throughput Screening for Foot and Mouth Disease Virus Antivirals | FMDV antiviral cell-based qHTS | Potency, µM (highest dose often 57.9 µM), inactives show at the highest dose activity change, negative = inhibition, actives largely listed as inhibitors | 410,000 tested, 1.2% active; calls by dose curve; tested in HEK293T cells; note: read-out not given here; potency is the fitted concentration of half-maximal effect; nearly all actives have a fitted effect of over 45% in size
Vaccinia Venus: qHTS for Stage-Specific Inhibitors of Vaccinia Orthopoxvirus: Venus Reporter Primary qHTS | Potency, µM (highest dose often 36.5 µM), for inactives: top-dose activity change, negative = inhibition, hits mostly inhibitors | Vaccinia virus Venus reporter expression, fluorescence | 330,000 tested, 0.46% active | AID 720580, 2013; calls by dose curve; tested in A549 cells; note: potency is the fitted concentration of half-maximal effect; nearly all actives have a fitted effect of over 30% in size
MARV entry inh: qHTS for inhibitors of binding or entry into cells for Marburg Virus; Marburg virus pseudotyped entry inhibition, cell reporter; Potency, µM (doses to about 37.8 µM), without a hit: at the top dose activity change, negative = inhibition, hits mostly inhibitors; 300,000 tested, 1.8% active; calls by dose curve; tested in HEK293 cells; note: potency is the fitted concentration of half-maximal effect
Numbers without * were called inactive; i = inactive; ? = inconclusive; / = not tested or not shown; + = active, no number; ! = not active in a repeat; [ ] = remark or other dose. % is set by controls: 0 for no effect and ±100 for the full control effect.

SMILES | HCMV inh | Vaccinia mCherry | LASV entry inh | FMDV inh | Vaccinia Venus | MARV entry inh
Cc1noc(C)c1CC(=O)NCC1Cc2cc(-c3cccc(OC(F)(F)F)c3)ccc2O1 (stereo not given) | / | -24% | / | -6% | -16% | /
Cc1ccc(C(=O)O/N=C(\N)c2ccccn2)cc1 | -69* | -1% | ? | 3.2µM* | 7% | ?
COCCCn1c(=N)c(C(=O)NC2CCCC2)cc2c(=O)n3cccc(C)c3nc21 | 2 | -8% | ? | 54% | -11% | 20%[46.1 µM]
Cc1ccc(Cc2c(C)c(C#N)c3[nH]c4ccccc4n3c2=O)cc1 | -33 | / | / | ? | / | /
CCc1ccc(S(=O)(=O)NCCc2csc(-c3ccccc3)n2)s1 | -63* | ? | 10% | / | -16% | ?
O=C(Nc1ncc(Cc2cccc(Cl)c2)s1)c1cccs1 | 80 | -28% | 8.9µM* | 14% | ? | 10µM*
O=C(Nc1ccc(OC(F)F)c(Cl)c1)C(c1ccccc1)c1ccccc1 | -30 | / | / | 40µM* | / | /
COc1ccccc1NCC(=O)N/N=C/c1cccnc1 | 21 | -13% | -23%[14.3 µM] | -7% | -3% | -7%
CCc1ccc(-c2nc(CSCC(=O)N3CCN(c4ncccn4)CC3)c(C)o2)cc1 | ? | ? | / | 22µM* | ? | -7%
O=C(Nc1nccs1)C1CC(=O)N(c2ccc(Cl)cc2)C1 (stereo not given) | 15 | -7% | 15%[46.1 µM] | 2% | -4% | -14%[46.1 µM]
COc1ccc(-n2c(-c3ccc(Br)cc3)c[n+]3c2CCC3)cc1 | -92* | i | ? | ? | -3% | ?
Cn1c(=O)cnc2cnc(OCc3ccccc3)nc21 | / | / | / | 2% | / | /
CC1CCCCN1C(=O)COC(=O)/C=C/c1ccc2ccccc2n1 (stereo not given) | -84* | ? | / | 51% | ? | /
CCCCOc1ccc(/C=C/C(=O)NC2=Nc3ccccc3NC(C)=C2C(=O)OCC)cc1OC | 70 | i | 1%[46.1 µM] | -9% | -12% | 6.3µM*
Cc1ccc(/C(N)=N/OC(=O)c2ccc(C)cc2Cl)cc1 | -79* | -6% | ? | ? | -10% | ?
COc1cc2nc(N3CCCN(C)CC3)nc(Nc3ccncc3)c2cc1OC | / | -10% | / | / | ? | /
COc1cccc(-c2cc3c(Nc4cc(OC)c(OC)c(OC)c4)nccc3[nH]2)c1 | -34 | / | / | / | / | /
COCCn1c(C)cc(C(=O)COc2cccnc2[N+](=O)[O-])c1C | -84* | i | 7%[46.1 µM] | -12% | 2% | 24%[46.1 µM]
CCOc1ccc(NC(=O)CSc2nc3c(oc4ccccc43)c(=O)n2-c2ccccc2C)cc1 | -82* | -21% | / | -6% | -14% | ?
OC(c1ccccc1)(c1nc(/C=C/c2ccccc2)cs1)C(F)(F)F (stereo not given) | -61* | 10% | / | 14% | ? | /
Cc1cccc(CNCCc2c[nH]c3ccccc23)c1 | -99* | ? | ? | 1% | -29% | 10µM*
COc1ccc2[nH]c(C)c(C(=O)CN(C)CC(OC)OC)c2c1 | / | -13% | / | / | -10% | /
COc1ccc(OC)c2sc(N3CCc4ccccc4C3)nc12 | -76* | -8% | -2% | 27% | -6% | -30%[46.1 µM]
O=C(C[n+]1cccc(Br)c1)c1cc(Cl)ccc1Cl | / | -12% | / | / | -7% | /
COC(=O)c1ccc(/C=N/Nc2nc(C)c(C)s2)cc1 | 103 | ? | ? | 33% | ? | ?
SMILES | HCMV inh | Vaccinia mCherry | LASV entry inh | FMDV inh | Vaccinia Venus | MARV entry inh
CCc1ccc(CN(C)C(=O)CCc2nc3ccccc3n(-c3ccc(OC)cc3)c2=O)cc1 | -68* | ? | 14µM* | ? | ? | 10µM*
COc1ccc(CNc2ccc([N+](=O)[O-])cc2C)cc1 | 0 | -3% | 2%[46.1 µM] | -3% | -8% | -27%[46.1 µM]
Cc1cc2c(nc1C)CCCN2CC(O)CN1CCN(C)CC1 (stereo not given) | / | / | / | / | / | 18%[14.2 µM]
CCOC(=O)c1cnc(SCC(=O)Nc2cc(OC)ccc2OC)nc1N | 7 | -19% | 8% | 14µM* | ? | ?
Cc1cccc(NC(=S)N(CCc2ccncc2)C(C)C)c1C | 9 | -17% | -3%[46.1 µM] | 16% | -17% | ?
c1nc(NCc2ccc3c(c2)OCO3)c2cc(-c3ccc4c(c3)OCCO4)ccc2n1 | -28 | / | / | ? | / | /
COc1cc(/C=C2/SC(=O)N(CC(=O)N3CCCC3)C2=O)ccc1Oc1ccc([N+](=O)[O-])cn1 | ? | -9% | 4% | 32µM* | -12% | -4%
O=C(Nc1ccc([N+](=O)[O-])cc1)C(=O)Nc1cccc(C(=O)O)c1 | 0 | / | / | 10µM* | / | /
CCC(=O)N1CCc2cc(CNS(=O)(=O)c3ccc(Cl)s3)ccc21 | -32 | i | -14%[46.1 µM] | -2% | -16% | /
Cc1ccccc1CCNC(=O)C1CCN(S(=O)(=O)c2ccc3c(ccn3C)c2)CC1 | 13 | -15% | -18%[46.1 µM] | -18% | -8% | /
Cc1nc(SC(C)C(=O)Nc2ccccc2Cl)cc(-c2ccccc2)n1 (stereo not given) | -70* | -4% | ? | 0% | -6% | ?
Cc1cccc(NC(=O)CSc2nc3ccccc3nc2N2CCC(C)CC2)c1 | -88* | ? | ? | -13% | 10% | 1.1µM*
COc1ccc(C(=O)NCC2Cc3cccc(-c4cncnc4)c3O2)c(OC)c1OC (stereo not given) | / | -24% | / | ? | -18% | /
C=CCOC(=O)N[C@@H](c1ccc(Br)cc1)C(C(C)=O)C(C)=O | / | / | / | / | / | -28%[14.2 µM]
Cc1cc2cc(C)c3nnc(SCC(=O)N4CCN(C(=O)c5ccco5)CC4)n3c2cc1C | -73* | -13% | -15% | / | -27% | -7%
Clc1ccc2c(NCc3ccccn3)ccnc2c1 | -72* | / | / | ? | / | /
C[C@H]1O[C@@H](n2cc(F)c(=O)[nH]c2=O)[C@H](O)[C@H]1O | / | / | -29% | / | / | 4%
CC(C)Cc1nnc(NC(=O)CC(=O)Nc2ccccc2C(=O)O)s1 | -34 | -6% | ? | -16% | -5% | ?
COc1cccc(-c2cc(NC=O)c3ncc(-c4ccc(C(C)=O)cc4)n3c2)c1 | -64* | -24% | / | -17% | ? | /
O=C(C[n+]1ccn(-c2ccccc2)c1)c1ccc([N+](=O)[O-])cc1 | -63* | / | / | -24% | / | /
CNc1nc2cc([N+](=O)[O-])c([N+](=O)[O-])cc2nc1NC | -86* | -3% | -28% | ? | -19% | 7.9µM*
